PTAP TSG101 blk: blocks PTAP/TSG101 interaction to inhibit HIV-1 budding | Q99816 | Fluorescence polarization, FITC-PTAP peptide / Tsg101 binding | Potency, µM (series often up to 115 µM), without a hit: at the highest dose activity change, negative = inhibition, usual class: inhibitors | 340,000 tested, under 10 active | AID 493005; active = well fitted inhibition curve with a large enough effect in the main read-out, with a control signal flat, not every such curve was filed as active; inconclusive = small, poorly fitted or top-dose-only effect, or effect the other way, or a change in a side signal; inactive = no such curve, though single readings can be large or run the other way; also: potency is read from the fitted curve at half-maximal effect; % of control where 0% means no effect
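Fluorescence polarization binding of Tsg101 binding domain (10 uM final) to FITC-labeled PTAP peptide (50 nM final) in HEPES pH 7.5 buffer with NaCl, Tween 20, EDTA, TCEP. Compounds added before peptide; binding 20 min at RT.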
D3 antag: blocks the human D3 dopamine receptor; P35462; D3R cells, DiscoveRx beta-arrestin luminescence, antagonist mode; active compounds read low; max response, negative = inhibition, %; 360,000 compounds, 2.5% hits; AID 652054; in the data active = max response below about -50%; inconclusive = no clear call, values can overlap the other calls; also: % is scaled to controls: 0 for no effect and ±100 for the full control effect
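Cells expressing the human receptor were seeded at 1500 cells/well, incubated overnight at 37 degrees C in 5% CO2, then exposed to library compounds with dopamine controls for 90 minutes at 37 degrees C before luminescent detection.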
Rango complex inh: prevents formation of the Rango-importin beta complex. Q14974. Rango CFP/YFP FRET sensor + importin beta, 45 min. Potency, µM (series often up to 92.2 µM), inactives show at the highest dose inhibition of complex formation. 340,000 compounds, 0.031% hits. AID 540263;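 also: potency is read from the fitted curve at half-maximal effect; 0% = DMSO wells and 100% = buffer wells lacking importin beta; nearly all actives have a fitted effect of over 15% in size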
Target sequence (Q14974 whole entry, looked up): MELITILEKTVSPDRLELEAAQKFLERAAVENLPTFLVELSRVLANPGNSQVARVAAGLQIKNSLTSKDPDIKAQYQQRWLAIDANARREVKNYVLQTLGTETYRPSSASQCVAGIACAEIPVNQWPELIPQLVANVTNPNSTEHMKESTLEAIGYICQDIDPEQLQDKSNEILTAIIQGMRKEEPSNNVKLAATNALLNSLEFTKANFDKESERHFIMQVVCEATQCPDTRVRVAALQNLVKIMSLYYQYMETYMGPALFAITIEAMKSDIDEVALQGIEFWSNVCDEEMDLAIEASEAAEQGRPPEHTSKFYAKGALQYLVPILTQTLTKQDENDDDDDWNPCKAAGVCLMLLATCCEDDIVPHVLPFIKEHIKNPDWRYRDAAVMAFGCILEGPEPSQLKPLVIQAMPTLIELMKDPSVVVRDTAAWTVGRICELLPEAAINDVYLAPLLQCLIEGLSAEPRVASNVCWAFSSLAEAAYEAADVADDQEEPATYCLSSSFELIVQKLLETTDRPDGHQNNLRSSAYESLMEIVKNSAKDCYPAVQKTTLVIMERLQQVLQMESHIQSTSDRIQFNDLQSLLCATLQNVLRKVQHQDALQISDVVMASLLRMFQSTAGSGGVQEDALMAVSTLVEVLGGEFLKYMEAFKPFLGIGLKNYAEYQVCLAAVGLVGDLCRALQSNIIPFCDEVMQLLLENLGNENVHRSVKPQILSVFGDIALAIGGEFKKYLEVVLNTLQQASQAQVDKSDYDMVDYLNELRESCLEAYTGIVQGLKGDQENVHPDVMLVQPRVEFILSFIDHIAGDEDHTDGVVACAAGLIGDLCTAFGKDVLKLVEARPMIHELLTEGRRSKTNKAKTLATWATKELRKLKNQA
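Inhibition scored from the CFP 486 nm/YFP 530 nm FRET ratio 45 min after adding 0.125 microM importin beta to 50 nM Rango biosensor preincubated 5 min with compound (room temperature, PBS with DTT, Tween-20, BSA). No-importin wells as positive control.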
Mm-Cpn inhibitor: M. maripaludis TRiC chaperonin inhibition | purified Mm-Cpn ATPase, ADP Transcreener TR-FRET | Potency, µM (top dose mostly 76.9 µM), inactives show top-dose activity, negative = inhibition, usual class: inhibitors | 330,000 compounds, 0.031% hits | AID 504842; active = well fitted inhibition curve with a large enough effect; inconclusive = small, poorly fitted or top-dose-only effect; also: potency is read from the fitted curve at half-maximal effect; % is scaled to controls: 0 for no effect and ±100 for the full control effect; nearly all actives have a fitted effect of over 80% in size
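ATPase read-out: TR-FRET ADP immunoassay (anti-ADP Eu cryptate vs ADP-d2), ex 320 nm, em 590/665 nm; signal drops as ADP forms. Enzyme 25 nM, ATP 10 uM, 30 min at 37°C after 10 min compound preincubation.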
Rango release inh: inhibition of RanGTP-driven Rango-importin beta dissociation; O95149+P62826; Biochemical FRET Rango-importin beta, RanGTP-induced dissociation; Potency, µM (highest dose often 46.1 µM), for inactives: at the highest dose activity change, negative = inhibition; 340,000 compounds, 0.071% hits; AID 540253; also: potency is read from the fitted curve at half-maximal effect; % of control where 0% means no effect; nearly all actives have a fitted effect of over 45% in size
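Rango (0.1 uM)–importin beta (0.25 uM) complex; RanGTP-RCC1 trigger; 45 min RT; CFP/YFP FRET read.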
DRD3 agonist: agonists of human D3 dopamine receptor; D3R DiscoveRx beta-arrestin cells, luminescence, 90 min; 410,000 compounds, 0.58% hits; AID 652048; P35462; max activation, %; in the data active = max activation above about 30%; also: 0% is about no effect
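Agonist mode: compounds and dopamine controls were applied to plated cells for 90 min at 37 degrees C after an overnight attachment at 1500 cells/well. Luminescent read-out followed 30 - 60 minutes at room temperature with DiscoveRx detection reagent.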
* = called active by the depositor; u = inconclusive; x = not tested or not shown. Shown are actives, neighbours in structure and some others; about 2.9% of the full set was active somewhere. Unless noted, calls follow the shape of the full dose curve.

SMILES	PTAP TSG101 blk	D3 antag	Rango complex inh	Mm-Cpn inhibitor	Rango release inh	DRD3 agonist
Cc1c(OCC(=O)NCC(O)c2ccccc2)ccc2c(-c3ccccc3)cc(=O)oc12 (stereo not given)	-11.0%	34.8	1.7%	0.3%	-1.5%	32.8*
COc1ccc(-c2cc(C(=O)N3CCN(c4ccccn4)CC3)c3ccccc3n2)cc1	-4.3%	17.5	-5.1%	-1.8%	0.0%	33.3*
Cc1ccc(N)cc1O	3.4%	8.1	u	-0.5%	23.1µM*	8.1
O=C(C#Cc1ccccc1)c1ccco1	-5.1%	-99.6*	0.8%	u	0.5%	-27.1
O=C(CSc1nnc(NC(=O)c2ccco2)s1)Nc1ccc2c(c1)OCCO2	-3.6%	-20.4	4.7%	1.2%	-3.6%	4.3
CN(Cc1ccccc1)c1ccc(-c2nc(-c3ccncc3)no2)cc1[N+](=O)[O-]	x	x	x	x	x	57.3*
Cc1cc(C(=O)NCCCn2ccnc2)sc1-c1ccccc1	-0.5%	-69.6*	0.5%	-11.4%	23.9%	-57.6
O=C(CCl)N1c2ccccc2Sc2c1ccc1ccccc21	-0.5%	u	u	x	u	-3.7
CN(C)CCNC(=O)CN1C(=O)CCn2nc(-c3cn(C)c4ccccc34)cc21	x	x	x	x	x	-8.6
Cc1cccc(C)c1NC(=O)C(NC(=O)c1ccccn1)c1ccc([N+](=O)[O-])cc1 (stereo not given)	-7.5%	-52.5*	-1.8%	-1.1%	13.2%	-5.1
COc1ccc(OC)c(-n2nnnc2SCC(=O)Nc2ccc3c(c2)OCCO3)c1	-3.8%	-16.7	2.8%	-1.9%	6.0%	-0.4
CCC(C)NCCOCCOc1ccc(Cl)cc1Br (stereo not given)	-0.8%	-82.8*	-3.3%	-1.8%	0.5%	-20.6
C(=C\c1ccccc1)/CN1CCN(C(CCc2ccccc2)c2nnnn2-c2ccc3c(c2)OCCO3)CC1 (stereo not given)	x	-109.6*	x	x	x	-12.4
O=C(NC(c1ccc(-c2ccccc2)cc1)c1cnccn1)C1CCN(CCCOc2ccccc2)CC1 (stereo not given)	x	-72.9*	x	x	x	-15.5
Cc1ccccc1C(=O)N1CC/C(=N\OS(=O)(=O)O)c2ccc(Cl)cc21	x	x	x	x	x	6.4
CCOC(=O)N1CCC(N2CCCC(C(=O)c3cc(F)ccc3OC)C2)CC1 (stereo not given)	-2.4%	-67.6*	0.5%	1.6%	11.8%	-18.8
Cc1ccc(NC(=O)CNCC(c2ccccc2)N(C)C)cc1F (stereo not given)	-5.2%	-28.1	-0.4%	0.9%	10.4%	-12.5
O=C(/C=C/c1cccs1)N1CCC2(CC1)Oc1ccc(Cl)cc1C(=O)C21CC(c2cccnc2)=NO1 (stereo not given)	-5.3%	80.1	-1.3%	0.9%	-8.2%	37.1*
CCOc1ccc(CNc2ccc(N3CCN(Cc4ccccc4)CC3)cc2)cc1	0.1%	-62.2*	-2.6%	-3.5%	5.5%	-21.2
O=C(CSc1nnc(-c2cnccn2)n1Cc1ccco1)c1ccc(Cl)cc1	-4.5%	-63.4*	-3.5%	u	-15.3%	-8.6
COc1cccc(/C=C/c2ccc3cccc(O)c3n2)c1OC	-1.5%	-159.8*	3.0%	u	u	-19.7
COc1ccc(/C=C/c2ccc3c(Br)ccc(O)c3n2)cc1	-3.5%	u	3.2%	-18.4%	12.2%	-19.9
CCCS(=O)(=O)c1nc(S(=O)(=O)c2ccc(C)cc2)c(N2CCc3ccccc3C2)s1	-3.1%	17.6	u	-13.1%	6.9%	2.1
Cc1ccc(S(=O)(=O)NC(=O)c2ccc(Br)o2)cc1	0.1%	8.3	-3.4%	-1.1%	-16.4%	53.5*
CN1CCN(C(=O)/C(=C/c2ccc(F)cc2)NC(=O)c2ccccc2)CC1	-2.4%	0.9	-2.3%	1.7%	19.6%	-2.4
SMILES	PTAP TSG101 blk	D3 antag	Rango complex inh	Mm-Cpn inhibitor	Rango release inh	DRD3 agonist
CC(=O)N1CCN(C(=O)c2cc3ccccc3o2)CC1	-1.6%	-0.4	-1.0%	0.9%	-4.3%	5.6
O=C(C1CC2CCC1C2)N1CCN(Cc2ccc3c(c2)OCO3)CC1 (stereo not given)	-2.4%	-56.2*	-0.3%	2.4%	0.7%	-5.3
Nc1nonc1C(=O)NCCNCc1ccccc1F	x	x	x	x	x	-4.0
Nc1cc(=O)nc(SCC(=O)Nc2ccc(F)cc2)n1-c1cccc(Cl)c1	x	x	x	x	x	2.2
CC1CCN(C(=O)COC(=O)c2n[nH]c3ccccc23)CC1	-0.4%	-53.5*	0.5%	-2.4%	3.1%	-12.1
CN(C(=S)Nc1ccccc1F)C1(c2ccccc2Cl)CCCCC1=O (stereo not given)	-5.6%	7.1	1.6%	0.9%	6.2%	30.1*
COC(=O)c1ccc2c(c1)C(C)(C)C(/C=C/c1ccc(OC)c(OC)c1OC)=[N+]2C	-0.3%	-87.9*	u	-21.5%	-11.0%	-20.8
O=C(c1ccc([N+](=O)[O-])cc1Cl)N1CCN(Cc2ccccc2)CC1	x	41.3	x	x	x	-6.5
Cc1ccc(C(=O)NCC#N)cc1	-5.0%	0.5	-0.3%	4.2%	18.7%	2.6
Nc1c(C(=O)Nc2ccccc2Cl)c2ccccn2c1C(=O)c1ccccc1	x	x	x	x	x	-11.0
CCOC(=O)C1=C(C)N=c2s/c(=C\c3ccc(OC(C)=O)c(OCC)c3)c(=O)n2C1/C=C/c1ccccc1 (stereo not given)	-2.9%	-56.3*	-1.4%	0.5%	-6.0%	-5.4
